The source of these data is PubChem BioAssay AID2551 (National Center for Advancing Translational Sciences (NCATS), 2010).

About 17,000 (5.5%) of roughly 310,000 compounds were called active. Not shown: some 11% with an inconclusive outcome. The call rests on the fitted dose curve; in most records, active means well fitted inhibition curve with a large enough effect; inconclusive means small, poorly fitted or top-dose-only effect, or effect the other way; inactive means no such curve, though single readings can be large or run the other way. Shown is part of a subset that was picked to be rich in actives.
On the % scale 0 is the no-effect control and ±100 the full control effect; potency means the concentration at half of the fitted maximal effect.

Nuclear receptor ROR-gamma (Mus musculus), sequence (P51450 whole entry, looked up, the tested form may be a part): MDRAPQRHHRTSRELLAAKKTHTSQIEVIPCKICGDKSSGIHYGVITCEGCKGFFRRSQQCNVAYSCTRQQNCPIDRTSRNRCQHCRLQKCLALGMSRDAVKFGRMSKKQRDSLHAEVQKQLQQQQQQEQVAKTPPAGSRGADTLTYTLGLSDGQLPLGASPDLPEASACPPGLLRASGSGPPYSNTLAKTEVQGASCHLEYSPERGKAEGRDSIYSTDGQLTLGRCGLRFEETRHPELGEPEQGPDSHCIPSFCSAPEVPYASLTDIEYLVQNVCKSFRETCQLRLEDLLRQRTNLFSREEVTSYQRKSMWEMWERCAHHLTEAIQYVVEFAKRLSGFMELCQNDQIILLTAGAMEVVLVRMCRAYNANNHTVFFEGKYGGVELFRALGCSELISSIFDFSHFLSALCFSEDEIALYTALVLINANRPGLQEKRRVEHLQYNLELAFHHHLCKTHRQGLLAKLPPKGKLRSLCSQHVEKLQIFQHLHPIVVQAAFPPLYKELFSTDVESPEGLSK

This assay has as its target Nuclear receptor ROR-gamma (Mus musculus) (UniProt P51450). The assay is described as follows: qHTS for inhibitors of ROR gamma transcriptional activity. Further: nearly all actives have a fitted effect of over 60% in size. The settings on record: Drosophila S2 Gal4-RORgamma UAS-luciferase reporter, 20 h; series mostly up to 53.6 µM; activity change, negative = inhibition: at the top concentration. In short, it runs like this:
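Read-out: Photinus luciferase luminescence; inhibitors lower reporter signal. Insect Schneider cells with Gal4-ROR gamma fusion under metallothionein promoter, UAS reporter; 700 uM final copper sulfate induction, 20 hr, ambient temperature.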
For orientation: In qHTS, concentration-response curves come from the screen itself.
In the case of `Cc1ccc(C(=O)O)cc1NC(=O)c1ccc(Cn2nc(C)c(Cl)c2C)o1`, the “activity change, negative = inhibition” value was 5.12% (inactive).
On to `Cc1cccc(-n2c(C)cc(/C=N\NC(=O)c3cccs3)c2C)c1`, for which the Potency is 10 µM (active).
As to `COc1ccc(NC2=CC(=S)NC(C)(C)C2)cc1`, the Potency is 7.08 µM (active).
Take `Cc1cc(C)cc(N(CC(=O)NC2CCCC2)C(=O)CCC(=O)Nc2nccs2)c1`: the “activity change, negative = inhibition” value is -15.8% (inactive).
On the same count and under the same terms, in the case of `COc1cc2[nH]c(=O)n(CCC(=O)NC3CCN(Cc4ccccc4)CC3)c(=O)c2cc1OC` it was -7.87% (inactive).
On the same count and under the same terms, in the case of `COc1ccc(/C=C(/NC(=O)c2ccccc2)C(=O)Nc2cccc(C(=O)O)c2)cc1` it was -28.5% (inactive); in that of `OC(COc1ccc(F)cc1Cl)CN1CCc2ccccc2C1` (centres undefined), 0.765% (inactive).
`O=C(NCc1ccncc1)C1CCCN(S(=O)(=O)c2ccc(Br)cc2)C1` (centres undefined): the “activity change, negative = inhibition” value was -0.316% (inactive).
The same measure, in the same setting: in the case of `COc1cc(Cl)c(C)cc1NC(=O)CN1CCCCCC1` it was 3.84% (inactive).
Take `CC(=O)OCC(NC(=O)C(Cc1ccccc1)NC(=O)OC(C)(C)C)C1OC(n2ccc(=O)[nH]c2=O)C(OC(C)=O)C1OC(C)=O` (centres undefined): the “activity change, negative = inhibition” value was 25.8% (inactive).
In the case of `CSc1sc(C(=O)NNC(=O)c2ccc(Cl)cc2)c2c1C=CCC2`, the “activity change, negative = inhibition” value is -5.15% (inactive).
Same read-out and setting: the result for `COC(=O)c1ccc(CSc2ccccc2C)o1` reads 23.7% (inactive).
The same measure, in the same setting: in the case of `Cc1ccc(S(=O)(=O)NCC(=O)N2CCOCCOCCOCCOCC2)cc1` it was -12.4% (inactive); in that of `N#Cc1c(Cl)nc(-c2cccnc2)nc1-c1ccccc1`, 0.184% (inactive).
With `CSCc1cc(N(C)C)nc(SCc2ccc(Cl)cc2Cl)n1`, the Potency is 8.91 µM (active).
For the compound `C=CCn1c2ccccc2c2nnc(SC(CC)C(=O)Nc3nc(C)c(C(=O)OCC)s3)nc21` (centres undefined), the “activity change, negative = inhibition” value is -6.1% (inactive).
The same measure, in the same setting: the result for `O=C(Nc1ccccc1)/C(=C/c1ccc([N+](=O)[O-])cc1)NC(=O)c1ccccc1` reads -5.91% (inactive).
For `COc1ccc2nc(Nc3nc4ccc(NC(C)=O)cc4s3)sc2c1`, the Potency was 2.82 µM (active).
As for `CCOC(=O)COc1nc(C)cc(C(F)(F)F)c1C#N`, the “activity change, negative = inhibition” value was 1.74% (inactive).
The same measure, in the same setting: the result for `CN(C)c1ccc(/C=C/C(=O)c2ccc(C(C)(C)C)cc2)cc1[N+](=O)[O-]` reads -0.484% (inactive).
Still for that read-out and setting: the result for `COC(=O)[C@H](C)NC(=O)Nc1ccc(OC(F)(F)F)cc1` reads 5.22% (inactive).
On the same count and under the same terms, in the case of `COc1cc(NC(=O)C2CC(c3ccccc3O)=NO2)c(OC)cc1Cl` (centres undefined) it was -40.7% (inactive).
Regarding `COCCNc1nc(-n2nc(C)cc2C)nc2sc3c(c12)CCCC3`, the Potency was 0.562 µM (active).
As for `O=C(O)c1ccccc1NC(=O)c1ccccc1-c1ccccc1C(=O)O`, the “activity change, negative = inhibition” value is -14.3% (inactive).
`CC1(C)C2CCC1(CS(=O)(=O)NCCc1c[nH]c3ccccc13)C(=O)C2` (centres undefined): the “activity change, negative = inhibition” value was 32.8% (inactive).
Turning to `O=C(CC1C(=O)NCCN1CC(c1ccccc1)c1ccccc1)NCC1CCOCC1` (centres undefined), the “activity change, negative = inhibition” value was -0.562% (inactive).
On the same count and under the same terms, in the case of `Cc1cccc(OCC(O)CN2CCN(S(=O)(=O)c3ccc(C)cc3C)CC2)c1` (centres undefined) it was 11.8% (inactive); in that of `O=C(C1CCCN(S(=O)(=O)c2ccc([N+](=O)[O-])cc2)C1)N1CCCCC1` (centres undefined), 17.1% (inactive); in that of `CCN(CC)CCCNC(=O)COc1ccc2oc3c(c2c1)CCCC3`, 6.93% (inactive).
Regarding `CN(C(=O)c1ccccn1)c1nnc(-c2ccccn2)s1`, the Potency was 10 µM (active).
On to `Cc1ccc(N=C2NC(=O)/C(=C/C=C/c3ccco3)S2)cc1C`, for which the “activity change, negative = inhibition” value was -26.3% (inactive).
For the compound `COCCN(C(=S)Nc1cccc(Cl)c1C)C(C)c1ccco1` (centres undefined), the Potency was 7.94 µM (active).
On to `O=C(Nc1ccccc1Cl)/C(Cl)=C(\Cl)S(=O)c1ccccc1` (centres undefined), for which the Potency is 0.891 µM (active).
Take `Cc1ccc(CS(=O)(=O)c2ncc(Cl)c(C(=O)Nc3nnc(C)s3)n2)cc1`: the Potency is 14.1 µM (active).
Regarding `O=C(NNc1ccccn1)c1ccc(Cl)nc1`, the Potency is 12.6 µM (active).
Regarding `CC(=O)Nc1ccc(/C=N/Nc2ccc(C(=O)c3c(C)cc4ccccn34)cc2[N+](=O)[O-])cc1`, the “activity change, negative = inhibition” value was 0% (inactive).
Still for that read-out and setting: the result for `CCOc1ccccc1NC(=O)Cn1ncc2ccc([N+](=O)[O-])cc21` reads -2.79% (inactive).
`Cc1nn(Cc2ccccc2)c(Cl)c1C(=O)OC1CCOC1=O` (centres undefined): the “activity change, negative = inhibition” value is -0.363% (inactive).
With `CCC(C)NCC(=O)Nc1ccc([N+](=O)[O-])cc1C(=O)Nc1ccccc1F` (centres undefined), the “activity change, negative = inhibition” value is -9.45% (inactive).
On the same count and under the same terms, the result for `CCn1c(=O)c2ccccc2n(CC(=O)N2CCCc3ccccc32)c1=O` reads -16% (inactive); that for `CCCCN1C(=O)/C(=C2/Sc3ccc(Cl)cc3N2CC)SC1=S`, 1.27% (inactive); that for `Cc1cc2c(cc1S(=O)(=O)NCc1ccc(Cl)cc1)OCC(=O)N2`, 6.35% (inactive).
`Cc1cccc(NS(=O)(=O)c2ccc(C(=O)NCC(C)(C)N3CCOCC3)cc2)c1C`: the “activity change, negative = inhibition” value was 35.2% (inactive).
Turning to `CCC1(CC)Cc2ccccc2-c2nc(CCl)[nH]c(=O)c21`, the Potency is 11.2 µM (active).
Take `O=C(N/N=C/c1ccc(O)c2ccccc12)c1cccnc1`: the “activity change, negative = inhibition” value is -14% (inactive).
In the case of `CCOC(=O)c1c(C)c(C(=O)NCCc2ccc(S(N)(=O)=O)cc2)c(C)n1CC`, the “activity change, negative = inhibition” value is -16.7% (inactive).
Same read-out and setting: in the case of `CC12CN(Cc3ccccc3)CC(C)(CN(Cc3ccccc3)C1)C2=NO` it was 2.79% (inactive); in that of `COCCOC(=O)c1[nH]c2c(c1C)C(=O)CC(c1ccc(OC)cc1)C2` (centres undefined), 30.1% (inactive); in that of `O=C(NC(Cc1ccccc1)C(=O)O)/C(=C\c1ccccc1)NC(=O)c1ccco1` (centres undefined), -19.7% (inactive).
For `CCCCN(CCCC)CCNC(=O)CN1C(=O)COc2ccc(S(=O)(=O)N3CCOCC3)cc21`, the “activity change, negative = inhibition” value is -12.1% (inactive).
Take `CCC(=O)Nc1ccc(C(=O)Nc2cc(C)on2)cc1`: the “activity change, negative = inhibition” value was -13.3% (inactive).
With `Cc1ccc(N2C(=O)S/C(=C/c3cn(C)c4ccccc34)C2=O)cc1`, the “activity change, negative = inhibition” value was 20.9% (inactive).
Take `COc1cc(Nc2nc3ccc(Cl)cc3n3cnnc23)cc(OC)c1OC`: the “activity change, negative = inhibition” value was -4.72% (inactive).
Same read-out and setting: the result for `COCC(=O)Nc1c(C(=O)N2CCCC2)oc2ccccc12` reads 26.7% (inactive).
